# Measured values reported in PubChem BioAssay (NCI).
# Compounds without any hit were thinned out: in the full panel of roughly 79,000, 15% have a hit. Values without a mark were called inactive. Calls of active or inactive are those of the source. No stated cut-off is given here; in the data, active means growth inhibition above about 70%; inactive means the rest.
# Assays:
# [1] = NCI Yeast Anticancer Drug Screen. Data for the rad52 strain (AID 147);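 further: 0% = growth of vehicle-treated control cultures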; details: S. cerevisiae rad52 mutant growth inhibition, active compounds read high
# Procedure, shortened: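 Measured: yeast growth inhibition. System: strain with a defined DNA damage repair alteration. Reference: vehicle-treated control cultures.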
# [2] = NCI Yeast Anticancer Drug Screen. Data for the wt1 strain (AID 149);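 further: 0% = growth of vehicle-treated wt1 cultures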; details: S. cerevisiae wt1 strain (SPY 50644) growth inhibition, active compounds read high
# Procedure, shortened: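 Growth inhibition read against vehicle controls after compound exposure of the wt1 yeast strain.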
# [3] = NCI Yeast Anticancer Drug Screen. Data for the rad50EPP+ strain (AID 151);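 further: 0% = growth of vehicle-treated control cultures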; details: S. cerevisiae rad50 mutant strain, active compounds read high
# Procedure, shortened: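 One strain with a rad50 alteration (rad50EPP+) was compound-treated, its growth then compared to that of vehicle controls.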
# [4] = NCI Yeast Anticancer Drug Screen. Data for the mgt1 strain (AID 153); details: S. cerevisiae mgt1 mutant growth inhibition, active compounds read high
# Procedure, shortened: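 After exposure of the mgt1 yeast mutant to compound, growth was measured and reported as inhibition compared with vehicle controls.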
# [5] = NCI Yeast Anticancer Drug Screen. Data for the rad50 strain (AID 155);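 further: 0% = growth of vehicle-only cultures of the same strain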; details: S. cerevisiae rad50 strain growth inhibition, active compounds read high
# Procedure, shortened: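 Readout: growth inhibition relative to vehicle-treated cultures. Compound exposure was carried out in a genetically defined yeast strain deficient in DNA damage repair.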
# [6] = NCI Yeast Anticancer Drug Screen. Data for the rad14 strain (AID 159);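 further: 0% = growth of vehicle-treated control cultures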; details: S. cerevisiae rad14 strain growth inhibition, active compounds read high
# Procedure, shortened: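 Growth inhibition vs vehicle controls; genetically altered yeast strain (DNA damage repair defect) treated with test compounds.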
# [7] = NCI Yeast Anticancer Drug Screen. Data for the sgs1 mgt1 strain (AID 161);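 further: 0% = growth of cultures given vehicle only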; details: S. cerevisiae sgs1 mgt1 strain, active compounds read high
# Procedure, shortened: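 Mutant yeast exposed to compound; growth scored against vehicle-only wells.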
# [8] = NCI Yeast Anticancer Drug Screen. Data for the CLN2oe strain (AID 163);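 further: 0% = growth of vehicle-only control cultures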; details: S. cerevisiae CLN2oe strain, active compounds read high
# Procedure, shortened: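 Here, growth inhibition in a cell-cycle-altered yeast strain after compound exposure was quantified against vehicle control growth.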
# [9] = NCI Yeast Anticancer Drug Screen. Data for the cln2 rad14 strain (AID 165);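 further: 0% = growth equal to vehicle treated cultures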; details: S. cerevisiae cln2 rad14 strain, active compounds read high
# Procedure, shortened: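 Growth of compound-exposed yeast (cln2 rad14 genotype) measured and expressed as inhibition relative to vehicle.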
# [10] = NCI Yeast Anticancer Drug Screen. Data for the bub3 strain (AID 167); details: S. cerevisiae bub3 mutant strain, active compounds read high
# Procedure, shortened: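 Readout: yeast growth inhibition, expressed relative to vehicle-only wells. The test organism is a mutant strain from a panel with lesions in DNA repair or checkpoint genes.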
# [11] = NCI Yeast Anticancer Drug Screen. Data for the wt2 strain (AID 169);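 further: 0% = growth of vehicle-treated yeast cultures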; details: S. cerevisiae wt2 strain growth inhibition, active compounds read high
# Procedure, shortened: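 Genetically defined yeast strains from a DNA-repair/cell-cycle panel were used. Compound-exposed yeast growth was measured, and the inhibition was calculated relative to vehicle treatment.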
# [12] = NCI Yeast Anticancer Drug Screen. Data for the mlh1 strain (AID 171);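 further: 0% = growth of vehicle-treated control cultures of the same strain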; details: S. cerevisiae mlh1 strain growth inhibition, active compounds read high
# Procedure, shortened: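 Here the genetically defined yeast mutant is grown with each compound, and the extent to which its growth falls below that of vehicle-exposed cells is reported.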
# [13] = NCI Yeast Anticancer Drug Screen. Data for the mlh1 rad18 strain (AID 175); details: S. cerevisiae mlh1 rad18 strain growth inhibition, active compounds read high
# Procedure, shortened: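 In this whole-cell yeast screen, a strain with altered DNA damage repair is challenged with compound, and its growth is measured against matched vehicle-treated controls.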
# [14] = NCI Yeast Anticancer Drug Screen. Data for the rad18 strain (AID 177); details: S. cerevisiae rad18 mutant growth inhibition, active compounds read high
# Procedure, shortened: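 Screen uses a yeast strain with a defined lesion in DNA damage repair; compound effect is read as loss of growth compared to untreated vehicle cultures.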
# [15] = at 5.0 µM (retest, dose inferred, filed as 0.5)
# [16] = at 50.0 µM (retest, dose inferred, filed as 5.0)
smiles,measurement,setting,value
CCOP(=O)(OCC)/C(C#N)=C/c1cccc(Oc2ccccc2)c1,growth inhibition,[1]; at 1.2 µM,-17%
same,growth inhibition,[1]; at 3.7 µM,-14%
same,growth inhibition,[1]; at 11.0 µM,60%
same,growth inhibition,[1]; at 33.0 µM,95% (active)
same,growth inhibition,[1]; at 100.0 µM,96% (active)
same,growth inhibition,[2]; at 1.2 µM,-13%
same,growth inhibition,[2]; at 3.7 µM,-26%
same,growth inhibition,[2]; at 11.0 µM,56%
same,growth inhibition,[2]; at 33.0 µM,96% (active)
same,growth inhibition,[2]; at 100.0 µM,97% (active)
same,growth inhibition,[3]; at 1.2 µM,0%
same,growth inhibition,[3]; at 3.7 µM,-7%
same,growth inhibition,[3]; at 11.0 µM,7%
same,growth inhibition,[3]; at 33.0 µM,7%
same,growth inhibition,[3]; at 100.0 µM,62%
same,growth inhibition,[4]; at 1.2 µM,-32%
same,growth inhibition,[4]; at 3.7 µM,-40%
same,growth inhibition,[4]; at 11.0 µM,28%
same,growth inhibition,[4]; at 33.0 µM,95% (active)
same,growth inhibition,[4]; at 100.0 µM,96% (active)
same,growth inhibition,[5]; at 1.2 µM,-30%
same,growth inhibition,[5]; at 3.7 µM,-30%
same,growth inhibition,[5]; [15],2%
same,growth inhibition,[5]; at 11.0 µM,42%
same,growth inhibition,[5]; at 33.0 µM,96% (active)
same,growth inhibition,[5]; [16],96% (active)
same,growth inhibition,[5]; at 50.0 µM,90.2% (active)
same,growth inhibition,[5]; at 100.0 µM,96% (active)
same,growth inhibition,[6]; at 1.2 µM,-40%
same,growth inhibition,[6]; at 3.7 µM,-39%
same,growth inhibition,[6]; at 11.0 µM,35%
same,growth inhibition,[6]; at 33.0 µM,94% (active)
same,growth inhibition,[6]; at 100.0 µM,96% (active)
same,growth inhibition,[7]; [15],1%
same,growth inhibition,[7]; [16],96% (active)
same,growth inhibition,[7]; at 50.0 µM,91.2% (active)
same,growth inhibition,[8]; at 1.2 µM,-12%
same,growth inhibition,[8]; at 3.7 µM,-23%
same,growth inhibition,[8]; at 11.0 µM,42%
same,growth inhibition,[8]; at 33.0 µM,97% (active)
same,growth inhibition,[8]; at 100.0 µM,97% (active)
same,growth inhibition,[9]; [15],-4%
same,growth inhibition,[9]; [16],97% (active)
same,growth inhibition,[9]; at 50.0 µM,90.5% (active)
same,growth inhibition,[10]; at 1.2 µM,-11%
same,growth inhibition,[10]; at 3.7 µM,-19%
same,growth inhibition,[10]; [15],22%
same,growth inhibition,[10]; at 11.0 µM,41%
same,growth inhibition,[10]; at 33.0 µM,97% (active)
same,growth inhibition,[10]; [16],95% (active)
same,growth inhibition,[10]; at 50.0 µM,90.3% (active)
same,growth inhibition,[10]; at 100.0 µM,97% (active)
same,growth inhibition,[11]; at 1.2 µM,1%
same,growth inhibition,[11]; at 3.7 µM,1%
same,growth inhibition,[11]; at 11.0 µM,38%
same,growth inhibition,[11]; at 33.0 µM,96% (active)
same,growth inhibition,[11]; at 100.0 µM,97% (active)
same,growth inhibition,[12]; at 1.2 µM,-2%
same,growth inhibition,[12]; at 3.7 µM,9%
same,growth inhibition,[12]; at 11.0 µM,48%
same,growth inhibition,[12]; at 33.0 µM,96% (active)
same,growth inhibition,[12]; at 100.0 µM,97% (active)
same,growth inhibition,[13]; [15],-8%
same,growth inhibition,[13]; [16],-3%
same,growth inhibition,[13]; at 50.0 µM,88.8% (active)
same,growth inhibition,[14]; at 1.2 µM,-6%
same,growth inhibition,[14]; at 3.7 µM,-16%
same,growth inhibition,[14]; at 11.0 µM,53%
same,growth inhibition,[14]; at 33.0 µM,97% (active)
same,growth inhibition,[14]; at 100.0 µM,97% (active)
O=C1C(=C2CCCC2)CCC1CN1CCCCC1 (stereo not given),growth inhibition,[1]; at 1.2 µM,3%
same,growth inhibition,[1]; at 3.7 µM,16%
same,growth inhibition,[1]; at 11.0 µM,20%
same,growth inhibition,[1]; at 33.0 µM,64%
same,growth inhibition,[1]; at 100.0 µM,96% (active)
same,growth inhibition,[2]; at 1.2 µM,6%
same,growth inhibition,[2]; at 3.7 µM,12%
same,growth inhibition,[2]; at 11.0 µM,27%
same,growth inhibition,[2]; at 33.0 µM,30%
same,growth inhibition,[2]; at 100.0 µM,89% (active)
same,growth inhibition,[3]; at 1.2 µM,28%
same,growth inhibition,[3]; at 3.7 µM,36%
same,growth inhibition,[3]; at 11.0 µM,48%
same,growth inhibition,[3]; at 33.0 µM,80% (active)
same,growth inhibition,[3]; at 100.0 µM,94% (active)
same,growth inhibition,[4]; at 1.2 µM,-10%
same,growth inhibition,[4]; at 3.7 µM,5%
same,growth inhibition,[4]; at 11.0 µM,13%
same,growth inhibition,[4]; at 33.0 µM,54%
same,growth inhibition,[4]; at 100.0 µM,95% (active)
same,growth inhibition,[5]; at 1.2 µM,2%
same,growth inhibition,[5]; at 3.7 µM,8%
same,growth inhibition,[5]; [15],-3%
same,growth inhibition,[5]; at 11.0 µM,9%
same,growth inhibition,[5]; at 33.0 µM,60%
same,growth inhibition,[5]; [16],57%
same,growth inhibition,[5]; at 50.0 µM,76.3% (active)
same,growth inhibition,[5]; at 100.0 µM,95% (active)
same,growth inhibition,[6]; at 1.2 µM,10%
same,growth inhibition,[6]; at 3.7 µM,10%
